Compounds with a hit are over-represented: about 17% of the library has one in this group of screens.
DT40 TDP1 no CPT = qHTS for Inhibitors of human tyrosyl-DNA phosphodiesterase 1 (TDP1): qHTS in cells in absence of CPT. DT40 Tdp1-/- hTDP1 cells, no CPT, ATP luminescence, 48 h. Potency, µM (series often up to 46.2 µM), actives largely listed as inhibitors. 420,000 compounds, 15% hits. AID 686978, 2013; also: nearly all actives have a fitted effect of over 55% in size
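Compound effects on proliferation are scored in DT40 Tdp1-/-;hTDP1 cells in the absence of CPT. ATP levels (CellTiter-Glo luminescence) are recorded after a ≥48 hr, 37 °C incubation.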
ClpP mod = qHTS Assay for Activators of ClpP; purified B. subtilis ClpP, FRET peptide cleavage, 20 min; Potency, µM (titrated, usually from 57.5 µM); 340,000 compounds, 1.9% hits; AID 651965, 2013; active = well fitted falling curve with a large enough effect; inconclusive = small, poorly fitted or top-dose-only effect; inactive = no such curve, though single readings can be large or run the other way; also: the source files actives as falling curves though it sought activators and does not explain the sign; nearly all actives have a fitted effect of over 65% in size
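Buffer: 100 mM Tris/HCl pH8, 100 mM KCl, 0.05% low protease BSA, 2.5% glycerol, 0.01% Tween-20. ClpP 10 microg/mL final; 20 min RT; delta FRET normalized to ADEP and DMSO controls.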
TDP1 inh = inhibitors of human tyrosyl-DNA phosphodiesterase TDP1; Q9NUW8; recombinant TDP1, AlphaScreen DNA substrate cleavage; Potency, µM (doses to about 130 µM), actives largely listed as inhibitors; 350,000 compounds, 0.28% hits; AID 485290; also: nearly all actives have a fitted effect of over 40% in size
Target sequence (Q9NUW8 whole entry, looked up): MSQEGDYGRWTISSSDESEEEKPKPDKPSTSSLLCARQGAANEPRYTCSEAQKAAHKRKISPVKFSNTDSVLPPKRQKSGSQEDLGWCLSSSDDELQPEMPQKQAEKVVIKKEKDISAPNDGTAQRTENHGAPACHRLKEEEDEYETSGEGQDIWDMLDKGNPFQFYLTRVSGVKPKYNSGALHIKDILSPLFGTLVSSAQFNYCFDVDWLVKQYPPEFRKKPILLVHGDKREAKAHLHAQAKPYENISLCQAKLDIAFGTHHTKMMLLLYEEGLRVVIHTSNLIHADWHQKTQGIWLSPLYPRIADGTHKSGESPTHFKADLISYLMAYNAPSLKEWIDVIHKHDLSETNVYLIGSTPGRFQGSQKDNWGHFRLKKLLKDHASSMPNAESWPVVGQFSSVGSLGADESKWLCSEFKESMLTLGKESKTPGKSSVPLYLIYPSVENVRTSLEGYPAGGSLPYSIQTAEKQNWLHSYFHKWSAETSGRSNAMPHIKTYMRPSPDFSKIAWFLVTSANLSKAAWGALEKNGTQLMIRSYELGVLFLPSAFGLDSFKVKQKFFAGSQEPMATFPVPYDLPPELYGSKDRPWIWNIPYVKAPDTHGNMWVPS
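E. coli-derived human Tdp1, 1 nM final. Cpd preinc 15 min RT; substrate 15 nM final, 5 min RT; AS bead mix 10 ug/ml final, 10 min RT. Signal loss = tyrosine-FITC cleavage. No-enzyme wells = max signal.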
DT40 TDP1 CPT = growth inhibition of DT40 Tdp1-/-;hTDP1 cells with camptothecin (screen for TDP1 inhibitors). Potency, µM (series often up to 46.2 µM), most hits filed as inhibitors. chicken DT40 Tdp1-/-;hTDP1 cells + 20 nM CPT, ATP luminescence, 48 h. 420,000 compounds, 12% hits; also: nearly all actives have a fitted effect of over 55% in size
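Cell growth measured by CellTiter-Glo luminescence after a minimum 48 h, 37 C compound exposure with 20 nM CPT in Tdp1-knockout DT40 cells stably expressing hTDP1, seeded 400/well; qHTS titration format.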
A number is an active result; 0 = inactive; ? = inconclusive; - = no result given; ! = a repeat was not active; [ ] = another dose, or the depositor's remark. Unless noted, calls follow the shape of the dose curve; as a rule, active = well fitted curve in the direction sought with a large enough effect; inconclusive = small, poorly fitted or top-dose-only effect, or another doubt; inactive = no such curve, though single readings can be large; an effect the other way counts as inactive or inconclusive.

SMILES	DT40 TDP1 no CPT	ClpP mod	TDP1 inh	DT40 TDP1 CPT
CN(C)c1ccc(/C=C/c2ccc3ccccc3[n+]2C)cc1	0.13µM	0	0	0.16µM
Cc1ccc(-n2c(=O)c3c(c4cc(C)ccc4n3C)n(CC(=O)NCc3ccccc3)c2=O)cc1	?	?	0	?
COc1ccc(Cn2cc(CN3CC(N4CCN(Cc5ccccc5F)CC4)CS3(=O)=O)nn2)cc1 (centres undefined)	21µM	0	-	?
CCOc1ccccc1-n1c(SCC(=O)Nc2ccccc2C(=O)O)nc2ccccc2c1=O	?	-	0	?
CC(C)C1C(=O)N(Cc2cn(Cc3ccco3)nn2)CCS(=O)(=O)N1Cc1ccc(-c2ccc(F)nc2)cc1 (centres undefined)	0	0	-	0
CCOC(=O)C1=C(C)NC(C)=C(C(=O)OC)[C@H]1c1cccc([N+](=O)[O-])c1	23.7µM	0	0	26.6µM
COC(=O)[C@H]1[C@H]2C[C@@H]3c4[nH]c5ccccc5c4CCN3C[C@H]2C[C@@H](OC(=O)c2cc(OC)c(OC)c(OC)c2)[C@@H]1OC	15µM	-	-	1.06µM
COc1ccc(Cl)cc1C(=O)N(Cc1nc(-c2cccc(C)c2)no1)C(C)C	6.5µM	0	0	6.5µM
O=C(CSc1nc2c(c(=O)[nH]1)CCCC2)Nc1ccc(Br)cc1	?	0	0	?
CC(C)c1nc2cc(C(=O)N3CCN(c4cnccn4)CC3)ccc2o1	0	0	0	0
Cc1cc(Nc2cccc(F)c2)nc(-c2ccccc2O)n1	?	0	0	?
COc1ccc(NC(=O)COc2ccc(-n3cnnn3)cc2)cc1OC	23.1µM	-	0	?
CC(=O)N1CCCC1c1nc2ccccc2n1Cc1cc(C)ccc1C (centres undefined)	23.1µM	0	0	23.1µM
CC(C)OC(=O)c1c(NC(=O)c2ccco2)sc2c1CCCCC2	?	28µM	-	0
COC(=O)c1ccc2nc(-c3cccc(Cl)c3)c(Cc3ccsc3)n2c1	16µM	?	-	?
CCCc1nc2ccccc2c(C(=O)OC(C)C(=O)NCc2ccc3c(c2)OCO3)c1CC (centres undefined)	18.4µM	0	0	29.1µM
C=C1C(=O)C23CCC4C(C)(C(=O)OC)CCCC4(C)C2CCC1(O)C3 (centres undefined)	0.517µM	0	-	0.651µM
Cc1ccc(NC(=O)CSc2nc3n[nH]c(C)c3c(=N)n2-c2cccc(C)c2)cc1	3.3µM	0	0	5.8µM
COc1cccc(OC)c1OCCNCC1COc2ccccc2O1 (centres undefined)	?	0	0	15µM!
Cc1ccn2c(NC(=O)c3ccccc3)c(-c3ccccc3)nc2c1	0	0	-	0
Cc1ccc(-c2nc3ccccc3o2)cc1NC(=O)C(C)Oc1ccccc1 (centres undefined)	0	0	-	0
C=CCNc1nnc(Cc2ccc(C(C)C)cc2)c(=O)[nH]1	3.26µM	0	50.1µM	7.31µM
N#C/C(=C/c1ccc(O)c(O)c1)C(=O)NCc1ccc(Cl)cc1	?	-	0[0.0935 µM]	26µM
C/C=C1\NC(=O)[C@H]2CSSCC/C=C/[C@H](CC(=O)N[C@H](C(C)C)C(=O)N2)OC(=O)C(C(C)C)NC1=O (some centres undefined)	0.0013µM	-	-	0.0015µM
Cc1ccc(S(=O)(=O)N(CC2CO2)c2cccc([N+](=O)[O-])c2)cc1 (centres undefined)	23µM	-	0	12µM
SMILES	DT40 TDP1 no CPT	ClpP mod	TDP1 inh	DT40 TDP1 CPT
CC1(C)OC2CC(=O)OCC23C1CC(=O)C1(C)C3CC[C@@]2(C)[C@H](c3ccoc3)OC(=O)C3OC312 (some centres undefined)	-	-	0	-
O=C(Nc1nnc(-c2ccc(Cl)cc2)o1)c1cccc(N2C(=O)CCC2=O)c1	0	0	0	0
CCCc1cc2c(n1CCc1ccc(Cl)cc1)C(C)C1CN(C(=O)c3ccccc3)C(C)(C(=O)OC)C21 (centres undefined)	-	-	0	-
O=C(CSc1c2c(nc3ccc(Cl)cc13)CCCC2)NCc1ccccc1Cl	23.1µM	0	0	14.6µM
Cc1sc2nc(-c3ccncc3)[nH]c(=O)c2c1-c1ccccc1	-	-	0	-
CC[C@@H](c1ccccc1)n1c(=O)n2n(c1=O)[C@H]1[C@H](O)[C@H]3O[C@@H]3/C(=N/OCc3ccccc3)[C@@H]1CC2	-	-	0[21 µM]	-
CC(C)(C)C(=O)Nc1cc2nn(-c3ccccc3)nc2cc1Cl	0	28µM	-	?
O=C(O)C1C2C=CC(O2)C1C(=O)Nc1ccc(S(=O)(=O)N2CCc3ccccc32)cc1 (centres undefined)	0	0	0	0
COc1ccc(/C=C/c2nc3ccccc3n2C)cc1	8.2µM	0	0	9.2µM
O=C(CSc1ccccc1C(=O)N1CCN(c2ccc([N+](=O)[O-])cc2)CC1)N1CCCC1	14.6µM	0	0	11.6µM
O=C(NCc1cccnc1)C1CCN(C(=O)c2ccc(Cl)cc2Cl)CC1	0	0	0	0
CC(=O)c1ccc2oc3ccccc3c(=O)c2c1	0	0	-	0
Cc1c(Cl)cccc1NC(=O)c1cc(S(=O)(=O)N2CCCCC2)cn1C	?	0	0	?

High-throughput results from PubChem BioAssay.
